Screens deposited in PubChem BioAssay by several laboratories.
AHR act = activates the human aryl hydrocarbon receptor; AHR-responsive luciferase reporter cells, luminescence; activation, % at 5 µM; 2.5% of 320,000 active; P35869; in the data active = activation above about 47%;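 also: 0% = vehicle wells and 100% = reference agonist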
HSF1 activator = increases HSF-1 driven luciferase reporter signal; NIH3T3-HGL HSF-1 luciferase reporter, MG132, 8 h; 100% = twice DMSO control signal; activation, % at 9 µM; 1.7% of 300,000 active; AID 504408;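 active = mean replicate activation of at least 50% with a set share of replicates each reaching 50%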;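 also: 0% = median of the neutral control wells and 100% = twice that signal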
HSF1 inhib = HSF1 inhibition | NIH3T3-HGL HSE-luciferase, MG132-induced, luminescence 8 h; active compounds read low | activity change, negative = inhibition, % at 7.5 µM (by protocol) | 0.77% of 300,000 active | AID 2098;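 active = more than half of replicate wells show activity change below -50%, luminescence cut by over half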;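 also: luciferase reports HSF-1 transcriptional activity via heat shock element; 0% = median of DMSO wells and -100% = zero luminescence signal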
NR0B1 inh = inhibitors of human orphan nuclear receptor DAX1 (NR0B1); HEK293 Gal4-DAX1 luciferase reporter, luminescence; inhibition, % at 6.75 µM; 0.99% of 340,000 active;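 active = inhibition above the mean over all tested compounds plus 3 SD, cut at about 4.2% in these data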;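 also: 0% = DAX1-transfected cells with DMSO and 100% = empty-vector control cells with DMSO; inhibition shows as a rise in luminescence from relieved DAX1 repression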
Target sequence (P51843 207-470 limits assumed): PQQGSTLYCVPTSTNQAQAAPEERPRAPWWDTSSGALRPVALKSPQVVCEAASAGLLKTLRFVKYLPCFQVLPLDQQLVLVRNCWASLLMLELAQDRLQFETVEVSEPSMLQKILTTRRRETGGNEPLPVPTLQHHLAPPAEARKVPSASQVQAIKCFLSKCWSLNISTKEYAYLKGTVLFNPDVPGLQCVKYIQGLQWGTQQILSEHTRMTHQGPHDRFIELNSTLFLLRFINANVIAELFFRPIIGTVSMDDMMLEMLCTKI
FXN GAA850 act = activators of GAA850 frataxin (FXN) promoter; HEK293 lucGAA850 FXN promoter luciferase reporter, 24 h; percent of 10 µM SAHA response; AID 540364; 0.56% of 360,000 active; activation, % at 6 µM;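 active = activation above the average of all compounds screened plus 3 SD, cutoff fixed separately per campaign, cut at about 7.5% in these data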;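 also: 0% = DMSO wells and 100% = 10 µM SAHA wells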
The depositor's hits bear a star. Rows were chosen to be rich in hits. Some 5.4% of all compounds tested hit in one or more screens of this group.

Cn1c(N)c(C(=O)COC(=O)[C@H](Cc2ccccc2)N2C(=O)c3ccccc3C2=O)c(=O)n(C)c1=O was read as AHR act 57.6*, HSF1 activator 6.2, HSF1 inhib 6.0, NR0B1 inh 0.7 and FXN GAA850 act 2.1.
CCSc1nc2c(c(=O)[nH]1)C(c1ccncc1)C(C(=O)OC(C)C)=C(C)N2 (centres undefined) was read as AHR act 48.5*, HSF1 activator 20.4, HSF1 inhib 5.5, NR0B1 inh -0.1 and FXN GAA850 act 3.5.
C=C1CCN([C@@H](Cc2ccccc2)C(=O)NCCCc2ccccc2)S(=O)(=O)c2ccccc21 was read as AHR act -1.7, HSF1 activator 6.0, HSF1 inhib 3.9, NR0B1 inh -0.1 and FXN GAA850 act -1.7.
For CCOc1ccccc1NC(=O)C(Sc1ccccc1)c1ccccc1 (centres undefined) the results were AHR act 10.2, HSF1 activator 9.0, HSF1 inhib -2.0, NR0B1 inh -0.3 and FXN GAA850 act 0.8.
CCOc1cccc(C(=O)N(Cc2cccc(F)c2)C2CCS(=O)(=O)C2)c1 (centres undefined) was read as AHR act -0.2, HSF1 activator -5.0, HSF1 inhib 1.0, NR0B1 inh 0.6 and FXN GAA850 act -1.2.
For Cc1ccc(C(=O)N/C(=C\c2ccc(-c3ccccc3[N+](=O)[O-])o2)C(=O)NCCN(C)C)cc1 the results were AHR act 51.8*, HSF1 activator 48.8, HSF1 inhib 26.1, NR0B1 inh -0.1 and FXN GAA850 act 0.2.
CC(C)(C)c1ccc(/C=N/Nc2ccc(C(=O)O)cc2)cc1 was read as AHR act -8.2, HSF1 activator -87.3, HSF1 inhib -86.4*, NR0B1 inh -4.5 and FXN GAA850 act -9.5.
Screening CCN(CCCNC(=O)CCCN1C(=O)COc2ccc(C)cc21)c1cccc(C)c1 returned AHR act 2.4, HSF1 activator 100.8*, HSF1 inhib 67.7, NR0B1 inh 0.6 and FXN GAA850 act -1.0.
`COC(=O)c1[nH]c2c(c1C)C(=O)CC(c1cccc(OC)c1)C2` (centres undefined) gave AHR act 19.1, HSF1 activator 15.0, HSF1 inhib -6.8, NR0B1 inh -1.4 and FXN GAA850 act -1.4.
For Cc1ccc(C(=O)N/C(=C\c2ccc(-c3ccccc3[N+](=O)[O-])o2)C(=O)NCCCN(C)C)cc1 the results were AHR act 29.9, HSF1 activator 31.5, HSF1 inhib 3.2, NR0B1 inh -1.3 and FXN GAA850 act -0.3.
Cc1ccc(S(=O)(=O)NCC(=O)N(CC(=O)NCC2CCCO2)Cc2ccc(Cl)cc2)cc1 (centres undefined) was read as AHR act -0.3, HSF1 activator 51.6*, HSF1 inhib 18.3, NR0B1 inh -0.1 and FXN GAA850 act -0.8.
`O=C(Nc1ccc2cn[nH]c2c1)c1c(Cl)cccc1Cl` gave AHR act 20.9, HSF1 activator 1.7, HSF1 inhib -2.2, NR0B1 inh -0.2 and FXN GAA850 act 4.2.
`O=C(Nc1ccccc1N1CCOCC1)c1ccc(Cl)c(S(=O)(=O)N2CCCC2)c1` gave AHR act -0.3, NR0B1 inh -0.6 and FXN GAA850 act -0.7.
CC(C)(C)C(=O)CN1C2=NCCCN2c2ccccc21 was read as AHR act 3.0, HSF1 activator 9.2, HSF1 inhib -4.1, NR0B1 inh -0.7 and FXN GAA850 act 1.5.
For CCCCNC(=S)NNC(=O)c1ccoc1C the results were AHR act 1.0, HSF1 activator 1.9, HSF1 inhib 18.7, NR0B1 inh 1.8 and FXN GAA850 act 0.3.
Screening O=C(O)Cn1c2c(c3ccccc31)CSc1ccc(Cl)cc1-2 returned AHR act 22.9, HSF1 activator 269.1*, HSF1 inhib 192.2, NR0B1 inh 1.5 and FXN GAA850 act -0.6.
CN(C)S(=O)(=O)c1ccc(Cl)c(C(=O)NNC(=O)Cn2ccc(C(F)(F)F)n2)c1 was read as NR0B1 inh 0.3 and FXN GAA850 act 2.7.
COC(=O)c1cn(NC(=O)Cc2ccc(OC)c(OC)c2)c(=O)c2ccccc12 was read as AHR act 1.6, NR0B1 inh -0.5 and FXN GAA850 act 0.6.
Screening Cc1ccc(-n2nc3c(=O)n(C(C)C(=O)NCc4ccccc4Cl)nc(C)c3c2C)cc1 (centres undefined) returned AHR act 1.4, HSF1 activator 68.6*, HSF1 inhib 37.0, NR0B1 inh -3.1 and FXN GAA850 act -2.0.
`CC(C)(C)CN1CCN(CC#Cc2ccccc2)CC1CCO` (centres undefined) gave AHR act 59.1*, HSF1 activator 25.5, HSF1 inhib -1.7, NR0B1 inh 1.9 and FXN GAA850 act 1.1.
Screening Brc1ccc(-c2nnc3sc(CNCc4ccc5c(c4)OCO5)cn23)cc1 returned AHR act 65.4*, HSF1 activator 5.9, HSF1 inhib -2.7, NR0B1 inh 0.9 and FXN GAA850 act 0.8.
For O=S(=O)(c1ccccc1)N1N=C(c2ccc(Cl)cc2)CC1c1ccco1 (centres undefined) the results were NR0B1 inh -2.1 and FXN GAA850 act -0.2.
